SMILES strings stand for the structures. Over roughly 110,000 compounds, “z-score” has its median near -0.1; the highest 2% begin near 2. The list comes from a sample in which the highest values are over-represented; it also holds similar structures and randomly drawn compounds. Activity calls are given as the source filed them.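 How the source made its calls: active means z-score in the third read window above 3 or below -3; inactive means the rest.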

The target of the assay is Metabotropic glutamate receptor 8 (Rattus norvegicus) (UniProt P70579). As to the kind of experiment: rat mGluR8 modulators via GIRK flux, primary screen, cell-based, thallium flux, HTS (AID 488969). The following applies: HEK293 rat mGluR8, GIRK (G protein-gated inwardly rectifying potassium channel) thallium flux, FluoZin2; at 10 µM; stronger effect = higher value; submaximal glutamate (EC20) added with thallium.
Chain of Metabotropic glutamate receptor 8 (Rattus norvegicus) (P70579 whole entry, looked up): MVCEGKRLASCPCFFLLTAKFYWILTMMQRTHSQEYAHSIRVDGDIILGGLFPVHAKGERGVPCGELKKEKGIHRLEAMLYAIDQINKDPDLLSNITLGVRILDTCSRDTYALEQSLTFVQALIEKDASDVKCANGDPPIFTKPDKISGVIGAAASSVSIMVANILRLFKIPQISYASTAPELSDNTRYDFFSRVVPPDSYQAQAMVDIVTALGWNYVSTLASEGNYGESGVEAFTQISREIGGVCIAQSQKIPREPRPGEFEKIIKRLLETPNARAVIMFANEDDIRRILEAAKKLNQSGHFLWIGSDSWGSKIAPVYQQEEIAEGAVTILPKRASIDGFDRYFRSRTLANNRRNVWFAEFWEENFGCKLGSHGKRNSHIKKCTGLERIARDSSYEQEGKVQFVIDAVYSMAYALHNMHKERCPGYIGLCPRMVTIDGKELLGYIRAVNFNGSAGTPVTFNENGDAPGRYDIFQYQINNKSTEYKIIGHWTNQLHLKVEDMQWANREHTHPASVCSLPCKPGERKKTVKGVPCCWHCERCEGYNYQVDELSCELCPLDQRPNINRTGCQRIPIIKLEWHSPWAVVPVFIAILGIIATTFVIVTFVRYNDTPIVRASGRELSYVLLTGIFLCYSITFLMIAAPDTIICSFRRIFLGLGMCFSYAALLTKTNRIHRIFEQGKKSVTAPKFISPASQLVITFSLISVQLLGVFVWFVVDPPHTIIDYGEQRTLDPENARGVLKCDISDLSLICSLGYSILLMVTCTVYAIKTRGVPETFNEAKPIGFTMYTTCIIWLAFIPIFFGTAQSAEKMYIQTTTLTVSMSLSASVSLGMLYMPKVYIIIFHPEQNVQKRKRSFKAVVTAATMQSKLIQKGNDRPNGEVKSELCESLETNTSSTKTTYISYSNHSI
Consider `CC(C)=CCC/C(C)=C/C=N/NC(=O)c1ccccc1[N+](=O)[O-]`, for which the z-score was -0.0423. To `COc1ccc(Cl)cc1NC(=O)CN(C)C1CCCCC1` belongs 0.225; to `CCc1ccc(Nc2nnc(SCn3nnc4ccccc4c3=O)s2)cc1`, -0.292; to `COc1ccc(/C=N/NC(=O)c2nc(-c3ccccc3)cc(-c3ccccc3)n2)cc1`, 8.06 (active). With `CS(=O)(=O)Nc1ccc(-c2n[nH]c(=S)n2-c2ccccc2)cc1`, the z-score was 0.118. `Cc1cc(NC(=O)c2ccc(F)cc2F)n(-c2nc3ccccc3[nH]2)n1`: the z-score was 0.0238. To `CCCN(CCC)C(=S)NC(=O)c1ccc(-c2ccccc2)cc1` belongs -0.959. In the case of `COc1ccc2nc(N3C(=O)CC(C(C)c4ccccc4)C3=O)sc2c1` (stereo not drawn) it was -0.143; in that of `CC(NC(=O)COc1ccc(/C=N/NC(=O)C(=O)Nc2ccccc2Br)cc1)c1ccccc1` (stereo not drawn), 0.00853; in that of `CCN(CC)CCN1C(=O)c2oc3ccccc3c(=O)c2C1c1ccccc1` (stereo not drawn), 3.81 (active). As for `CCOC(=O)Nc1ccc(OC)cc1S(=O)(=O)N1CCCCC1`, the z-score is 0.612.

Compound `O=C(Nc1nnc(-c2ccco2)o1)c1cccc2ccccc12` yielded a z-score of 0.259. On to `CN(CC(=O)NC(=O)NCc1ccccc1)Cc1ccc(Cl)cc1`, for which the z-score was determined as -0.334. In the case of `Cc1nc2ccc(S(=O)(=O)NC(C(=O)NCc3ccc4c(c3)OCO4)C(C)C)cc2s1` (stereo not drawn) it was -0.0773; in that of `CCCCN(C)C(=S)Nc1ccc(Oc2ccccc2)cc1`, 1.42. To `Cc1ccc2oc(-c3ccc(C)c(NC(=S)NC(=O)c4cccs4)c3)nc2c1` belongs 0.703; to `CCOC(=O)CSc1cc(CSc2ccccc2)nc(-c2ccccc2)n1`, 4.85 (active); to `COc1ccccc1OCC(O)Cn1c(=N)n(Cc2ccccc2)c2ccccc21` (stereo not drawn), 0.691. To `Cc1ccc(C)c(NS(=O)(=O)c2cc(C(=O)NCc3ccco3)ccc2C)c1` belongs -0.408.

In the case of `CCCC(=O)Nc1nc2ccc3nc(C)sc3c2s1`, the z-score amounted to -0.507. To `Cc1ccc(/C=C/C(=O)c2cc(Br)ccc2OC(=O)c2ccco2)cc1` belongs -0.117; to `O=C(CN1CCCC1)NC12CC3CC(CC(C3)C1)C2`, -0.0651. Turning to `Cc1ccc2c(Cl)cc(Cl)c(OCC(=O)Nc3ccc(C)c(S(=O)(=O)N(C)C)c3)c2n1`, the z-score came out at 2.31.

`Cc1cc(N2CCC(C)CC2)n2nc(C)c(-c3ccccc3)c2n1` displayed a z-score of -0.28. To `Cn1c(=O)c2[nH]c(-c3cccnc3)nc2n(C)c1=O` belongs 0.366; to `C[C@H](C(=O)C=[N+]=[N-])N1C(=O)c2ccccc2C1=O`, -0.275; to `CNC(=S)Nc1ccc(OC)c(OC)c1`, 0.0698. `CCC1(C)Cc2c(sc3c2c(=O)n(C)c2nnc(SCc4ccccc4)n32)CO1` (stereo not drawn) returned a z-score of -0.196. For `S=c1[nH]nc(-c2ccco2)n1/N=C/c1ccc(Cl)cc1Cl`, the z-score was 6.87 (active). In the case of `COc1cccc(/C(O)=C2/C(=O)C(=O)N(Cc3ccco3)C2c2ccncc2)c1` (stereo not drawn) it was -0.192; in that of `O=C(Nc1nc2c(s1)CCCC2)c1cccs1`, 0.315. To `O=[N+]([O-])c1ccccc1N/N=C/c1cc2ccccc2nc1Cl` belongs -0.459. Turning to `Cc1ccc(NC(=O)COC(=O)C2CCC(=O)N2)c(S(=O)(=O)N2CCOCC2)c1` (stereo not drawn), the z-score was found to be -0.196. Turning to `O=C(NNS(=O)(=O)c1ccccc1)c1ccncc1`, the z-score was -0.151. The compound `CCCS(=O)(=O)N1CCCC(C(=O)NCCCN(C)c2ccccc2)C1` (stereo not drawn) yielded a z-score of 0.0444. In the case of `CC(C)c1ccc2[nH]c(O)c(N=NC(=O)c3cccc(S(=O)(=O)N4CCCCC4)c3)c2c1` it was -0.156; in that of `COC(=O)c1ccc(Cl)c(NC(=O)CN(c2ccc3c(c2)OCO3)S(C)(=O)=O)c1`, 0.625. To `Cc1ccc(S(=O)(=O)N2CCCCC2)cc1NC(=O)CSc1ccc2c(c1)OCCO2` belongs -0.361; to `Cc1cccc(OCC(=O)Nc2ccc(N3CCN(C(=O)c4ccccc4)CC3)cc2)c1`, -0.0735. To `O=C(/C=C/c1ccc(S(=O)(=O)N2CCOCC2)cc1)NCc1ccccc1` belongs -0.687; to `Cc1ccc(OCC(=O)Nc2ccc(S(=O)(=O)Nc3onc(C)c3C)cc2)cc1`, 0.0571. In the case of `COc1ccc2nc(NC(=O)CN3CCN(C)CC3)sc2c1`, the z-score is 0.194. In the case of `COC(=O)c1cccc(-n2c(C)cc(C=O)c2C)c1` it was -0.0226; in that of `O=C(NCc1ccccc1Cl)c1ccccc1Oc1ccccc1`, -0.412; in that of `O=C(CCCOc1ccccc1)Nc1nccs1`, -1.29. Regarding `CCCC(=O)NC(c1cccs1)c1cc([N+](=O)[O-])c2cccnc2c1O` (stereo not drawn), the z-score was 2.37. With `OCCCN=c1cc(-c2ccccc2)oc2ccc(Cl)cc12`, the z-score is 3.32 (active). `c1ccc(-n2c(SCc3nc(-c4cccs4)no3)nnc2-c2ccco2)cc1` returned a z-score of -1.55.

`CC(C)CCN1C(=O)CCC1(C)C(=O)NC1CCCCCCC1` (stereo not drawn): the z-score came to -0.383.

For `CSC1=N/C(=C\c2ccc(F)cc2)C(=O)S1`, the z-score is -0.817. Consider `CCC(C)(C)C1CCC(=NNC(=O)c2ccoc2C)CC1` (stereo not drawn), for which the z-score was -0.259. `S=c1[nH]nc(-c2cccnc2)n1C1CCCCC1` yielded a z-score of 0.738.

Turning to `O=C(Nc1nnc(-c2ccc(Cl)cc2)o1)c1ccc(N2C(=O)CCC2=O)cc1`, the z-score is 4.39 (active). In turn, `C/C(=N\NC(=S)NCCc1ccccc1)c1ccc(C)cc1` returned a z-score of 1.67. The compound `Cc1nn2c(-n3ccnc3C)c3c(nc2c1-c1ccccc1)CCC3` yielded a z-score of -0.311. To `Cc1ccc(/C=N/n2nnnc2N)cc1[N+](=O)[O-]` belongs 0.159.

Regarding `O=C(Nc1nnc(-c2ccc3c(c2)OCCO3)o1)c1ccc(Cc2ccccc2)cc1`, the z-score was -0.048. As to `Oc1ccc(Cl)cc1CNc1ccc(Br)cn1`, the z-score was determined as 0.33.

`CC(C)OC(=O)/C(=C\C=C\c1ccccc1)NC(=O)c1ccccc1` gave a z-score of -0.143. Compound `O=S(=O)(c1ccc(F)cc1)N1CCN(c2ncnc3c2cnn3-c2ccccc2)CC1` gave a z-score of 2.11.

Regarding `COc1ccc(NC(=O)c2ccco2)cc1NC(=O)c1ccc(Br)o1`, the z-score is -0.82.

Compound `Cc1ccc(S(=O)(=O)N2CCOCC2)cc1C(=O)OCC(=O)Nc1ccc2c(c1)OCO2` gave a z-score of -0.412.

As for `Cn1nnc(NC(=O)c2ccc3ccccc3c2)n1`, the z-score was -1.31. `C=CCn1c(SCc2c(C)noc2C)nc2sc3c(c2c1=O)CCC(C)C3` (stereo not drawn) came in with a z-score of 2.65. In the case of `CC1Nc2nc(N(C)C)[nH]c(=O)c2NC1C` (stereo not drawn) it was 0.838; in that of `Cc1ccc2cc(COC(=O)c3ccncc3)c(=O)[nH]c2c1`, -0.162. In the case of `N=c1sccn1CC(=O)Nc1cc(Cl)ccc1Oc1ccccc1`, the z-score was 1.02. To `CCCCN(CCCC)S(=O)(=O)c1ccc(NC(=O)c2cccs2)cc1` belongs 0.572; to `Cc1ccc2c(c1)NC(=O)CC(c1ccccc1)=N2`, 8.23 (active); to `CC(C)=CC(=O)Nc1nnc(-c2ccccc2)s1`, -0.169. On to `CCOCC(=O)Nc1c(C(=O)OCC)oc2ccccc12`, for which the z-score was -0.215. In the case of `COc1ccc2cc3cc(C(=O)Nc4cc(OC)c(OC)c(OC)c4)oc3nc2c1` it was -0.255; in that of `CC(C(=O)Nc1ccc(F)c(F)c1F)N(C)CC(=O)Nc1ccccc1Br` (stereo not drawn), -0.465; in that of `O=S(=O)(c1ccccc1)c1nc(-c2ccccc2)oc1N1CCCCC1`, -0.0433. Consider `COC(=O)C1=CNC=C(C(=O)OC)C1c1ccccc1Cl`, for which the z-score was -1.54. To `Cc1nc2ccc(NS(=O)(=O)c3ccc4c(c3)OCCO4)cc2s1` belongs 3.48 (active); to `Cc1ccc(NC(=S)Nc2ccc(Cl)c(Cl)c2)c(OC(F)F)c1`, 5.16 (active). `Cc1occc1-c1nnc(SCC(=O)NC(C)(C)C)n1C(C)c1ccccc1` (stereo not drawn) gave a z-score of 0.32. In the case of `CC(=O)c1ccc(N2Cc3ccccc3/C2=N\C(=O)Nc2ccccc2)cc1` it was -0.211.

Take `CCOC(=O)Nc1sc2c(c1C#N)CCCC2`: the z-score worked out at 0.504. The compound `CCN1C(=O)/C(=C\c2ccc3c(c2)OCO3)C(C(=O)OC)=C1C` yielded a z-score of -0.35.

For `CCCC12CN3CCN(CC(C3)/C1=N\NC(=O)Nc1ccccc1)C2`, the z-score is -0.242. `Cc1cc(C)n(-c2ccc(Cl)c(C(=O)Nc3cc(C(F)(F)F)ccc3Cl)n2)n1` yielded a z-score of 0.25.

`Cc1ccc(Cn2c(SCC(=O)NCC3CCCO3)nc3c(sc4ccccc43)c2=O)cc1` (stereo not drawn) showed a z-score of 2.06. To `O=C1/C(=C/c2cccnc2)SC(=S)N1c1ccc(F)cc1` belongs -0.12; to `CCN1C(=O)/C(=C2/Sc3ccc(OC)cc3N2C)SC1=Nc1ccc(C(C)=O)cc1`, -0.0997. On to `Cc1ccc(Nc2cc(C)nn2-c2nc(C)cc(=O)[nH]2)cc1`, for which the z-score was 16.4 (active). In the case of `Clc1ccc(CSc2nnc(-c3ccccn3)n2Cc2ccco2)c(Cl)c1` it was 0.104. In the case of `Cn1c(=O)c2c(O)cc(=O)[nH]c2n(-c2ccccc2)c1=O` it was -0.00781; in that of `CC(C(=O)NCCN1C(=O)S/C(=C\c2cccs2)C1=O)N1C(=O)c2ccccc2C1=O` (stereo not drawn), -0.139; in that of `O=C(NC(=S)NNC(=O)c1cccs1)c1ccc(Br)o1`, 4.37 (active).

`Nc1cc(=O)[nH]c(=O)n1Cc1ccco1` gave a z-score of 0.299. Compound `CCC(C)c1ccc(O)c(NC(=O)c2ncn[nH]2)c1` (stereo not drawn) yielded a z-score of -0.374.

For the compound `COc1ccc2c(c1)-c1c(sn(-c3ccccc3)c1=S)C(C)(C)N2`, the z-score worked out at -0.192. On to `CCCn1nnc(NC(=O)c2sc3ccccc3c2Cl)n1`, for which the z-score is 0.0281. For the compound `CCN1CCN(C(c2ccc(OC)cc2)C(O)C(=O)c2c[nH]c3ccccc23)CC1` (stereo not drawn), the z-score is 0.0792. As for `O=C(CN1C(=O)c2cccc3cccc(c23)C1=O)N1CCN(c2ccccn2)CC1`, the z-score is 8.64 (active). To `CCOC(=O)/C(=C/c1ccc(OC)cc1)NC(=O)c1ccco1` belongs -0.186; to `O=C(CSc1cccc2cccnc12)NCc1ccco1`, -0.028. In the case of `CN(C)c1cccc(N=C2C=C(N3CCOCC3)CC(C)(C)C2)c1` it was 2.3. Compound `Cc1nc(=S)c2ccccc2[nH]1` returned a z-score of 1.49. In the case of `Cc1cccc(CN(CC(=O)N/N=C/c2ccco2)S(=O)(=O)c2ccc(Cl)cc2)c1` it was 0.848; in that of `COC(=O)N1CCN(c2ccc(OC)cc2)CC1`, -0.134. Take `CC(C)OC(=O)c1c(NC(=O)c2ccco2)sc2c1CCCCC2`: the z-score was determined as -0.501. `Cc1cc(C(=O)N/N=C2\CCCC(C)C2)n[nH]1` (stereo not drawn): the z-score was -0.208.

As for `Cc1ccc(Cl)cc1NC(=S)NCc1cccn1C`, the z-score was 6.81 (active). Take `CN(C)c1ccc(/C=N/NC(=S)NCc2ccco2)cc1`: the z-score was 0.0065. Regarding `CC1(C(=O)NC23CC4CC(CC(C4)C2)C3)CC1(Cl)Cl` (stereo not drawn), the z-score came out at -0.368.

Compound `Cc1cc(C)cc(NS(=O)(=O)c2ccc3oc(=O)ccc3c2)c1` had a z-score of 2.23. Compound `CCCc1ccccc1OCCNC(C)=O` returned a z-score of -0.472. In the case of `Cc1cccc(C(=O)Nc2nnc(SCC(=O)Nc3ccc4c(c3)oc3ccccc34)s2)c1` it was -0.242. To `S=c1[nH]nc(-c2cc3ccccc3o2)n1Cc1ccccc1` belongs 2.66; to `CN(C)C(=O)c1ccc(Oc2ccc(C(=O)N(C)C)cc2)cc1`, 2.6.

The values above are taken from PubChem BioAssay AID488969 (Vanderbilt High Throughput Screening Facility, 2010).
